Screen size: about 220,000 compounds; about 530 (0.24%) were called active. The full list was thinned out, with actives kept by preference. Potency and affinity values are given separately. A number with no mark means an inactive call. No stated cut-off is given here; in the data, active means inhibition above about 13%; inconclusive means no clear call, values can overlap the other calls; inactive means below that.
biological target: Bifunctional protein GlmU (Mycobacterium tuberculosis (strain ATCC 25618 / H37Rv)) (UniProt P9WMN3); assay: inhibition of mycobacterial GlmU enzyme – biochemical, glucosamine-1-phosphate acetyltransferase (AID 1376);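 further: 0% = complete reaction with vehicle and 100% = reaction without substrate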; conditions: M. tuberculosis GlmU acetyltransferase enzyme assay; hits give high values;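 tested at 30 µM in the primary screen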
Sequence (P9WMN3 whole entry, looked up): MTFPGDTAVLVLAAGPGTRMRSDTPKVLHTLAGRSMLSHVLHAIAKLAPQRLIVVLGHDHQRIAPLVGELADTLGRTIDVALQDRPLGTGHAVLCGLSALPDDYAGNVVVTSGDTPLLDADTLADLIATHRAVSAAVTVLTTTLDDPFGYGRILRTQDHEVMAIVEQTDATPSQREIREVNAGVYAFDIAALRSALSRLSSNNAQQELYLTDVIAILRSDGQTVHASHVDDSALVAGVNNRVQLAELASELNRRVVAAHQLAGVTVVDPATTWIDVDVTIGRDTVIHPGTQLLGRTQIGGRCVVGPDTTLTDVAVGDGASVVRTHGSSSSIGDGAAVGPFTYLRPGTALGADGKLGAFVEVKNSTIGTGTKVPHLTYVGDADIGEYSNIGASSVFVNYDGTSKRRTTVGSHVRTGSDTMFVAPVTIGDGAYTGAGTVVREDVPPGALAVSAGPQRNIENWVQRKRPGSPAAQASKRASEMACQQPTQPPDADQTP

| SMILES | inhibition |
| --- | --- |
| CN(C)c1ncc(S(=O)(=O)c2ccccc2)c(-c2ccccc2Cl)n1 | 13.9% (active) |
| O=S(=O)(c1ccc(-c2nc3ccccc3s2)cc1)N1CCCC1 | 2.5% |
| Cc1ccc(C2C(C(=O)c3cccs3)=C(O)C(=O)N2c2nnc(C)s2)cc1 (centres undefined) | 2.85% |
| O=C1CN(c2ccc(Cl)cc2)C(=O)CN1NC(=S)Nc1ccc(Cl)cc1 | -0.02% |
| COc1cc(C(=S)N2CCCC2)cc(Cl)c1OCC(=O)Nc1ccc(C)cc1C | -4.86% |
| CCNC1=C(Cl)C(=O)c2ccccc2C1=O | -3.8% |
| Cc1ccc(NC(=O)c2cccc(C(=O)OC(C)C)n2)c(Br)c1 | -4.22% |
| Cc1cccc(NC(=O)C2CCCN(S(=O)(=O)c3cccc4cccnc34)C2)c1 (centres undefined) | 1.23% |
| COC(=O)C1C(=O)c2c(C)noc2CC1(C)C (centres undefined) | 7.63% |
| COc1ccc(Cl)cc1NC(=O)NC(C)c1ccncc1 (centres undefined) | 13% (active) |
| Cn1cnc([N+](=O)[O-])c1Oc1ccc2ccccc2c1 | -3.73% |
| CC(C)(C)NCC(O)Cn1cc(C=O)c2ccccc21 (centres undefined) | 1.11% |
| O=C(Nc1nnc(-c2ccccc2)o1)NC1CCCCC1 | 0.77% |
| C=CCN1C(=O)/C(=C/c2ccc(OC(C)=O)c(OCC)c2[N+](=O)[O-])SC1=S | -0.95% |
| Cc1cc(N2CCN(Cc3nc(-c4ccc(F)cc4)oc3C)CC2)cc(C)n1 | -0.06% |
| Nc1nc(N)c(N=Nc2ccc(C(=O)O)cc2)c(N)n1 | 13.1% (active) |
| CC(=O)CSc1ccc(-c2nc3cc(C)c(C)cc3[nH]2)cn1 | 8.32% |
| CCCNC(=O)c1nnsc1S(=O)(=O)c1ccc(Cl)cc1 | 10.7% |
| O=C(NC1CCN(C(=O)N2c3ccccc3Sc3ccccc32)CC1)c1ccccc1Cl | 2.41% |
| CCOc1cc(/C=C2/SC(=S)NC2=O)ccc1OC(=O)c1ccco1 | 1.76% |
| Cc1[nH]n(-c2ccccc2)c(=O)c1CCO | -5.63% |
| O=c1[nH][nH]c2c(N=Cc3ccccc3O)ccc(F)c12 | 28.6% (active) |
| COc1ccc(OCc2ccc(C(=O)O)cc2)cc1 | -5.61% |
| CC(=O)NCc1c(Cl)cccc1-n1cccc1 | -2.69% |
| O=C(Nc1ccc(N2CCOCC2)cc1)c1ccc2nc(-c3ccco3)c(-c3ccco3)nc2c1 | 10.1% |

| SMILES | inhibition |
| --- | --- |
| COc1cc(OC)c(OC)cc1CN1CCC(O)CC1 | 0.1% |
| CSc1ccccc1C(=O)C1CCCN(Cc2ccn[nH]2)C1 (centres undefined) | 10.5% |
| CC(C)C1NC(=S)N(C2CCCCC2)C1=O (centres undefined) | 1.15% |
| O=C(/C=C/c1ccc(O)c(O)c1)OCCc1ccccc1 | -2.12% |
| CC1=C(C/C(C)=C/c2ccccc2)/C(=C/CO)[C@@H]2OC(=O)O[C@]2(C)C12CC2 | 3.53% |
| O=C(/C=C/c1ccco1)Nc1ccc(Oc2ccc(Cl)cc2)cc1 | 2.3% |
| Cc1cc(C)cc(NC(=S)NC(=O)CCN2C(=O)c3ccccc3C2=O)c1 | 13.3% (active) |
| O=[n+]1c2c(n([O-])c3c1CCC3)CCCC2 | -2.34% |
| COc1ccccc1Cn1c(=S)[nH]c2cc(C(=O)NCc3cccnc3)ccc2c1=O | -2.96% |
| CC(=O)CC(c1ccc([N+](=O)[O-])cc1)c1c(O)c2ccccc2oc1=O (centres undefined) | 1.67% |
| Cc1ccc(NC(=O)CN2C(=O)S/C(=C\c3cccn3-c3cccc(C(=O)O)c3)C2=O)cc1C | 6.74% |
| CCN(CC)S(=O)(=O)c1cc(NC(=O)Cc2n[nH]c(=O)c3ccccc23)ccc1C | 7.13% |
| Cc1ccc(Sc2ccc(/C=C3/C(=O)NN(c4ccccc4)C3=O)o2)cc1 | 4.6% |
| CCn1c2ccc(Cl)cc2c2nc3ccccc3nc21 | 2.14% |
| COCCCNc1nc2nonc2nc1N1CCN(C2CCCC2)CC1 | -4.2% |
| Cc1cccc(NC(=S)NNC(=O)c2csc3c2CCC(C)C3)c1 (centres undefined) | 2.66% |
| CN1C(=O)C(=Cc2ccc(Sc3ccccc3)o2)C(=O)N(C)C1=O | -2.7% |
| O=C(O)c1cc2nccc(-c3ccco3)n2n1 | 3.14% |
| CC(=O)N1C(Nc2ccc(Cl)cc2)CCN1c1ccccc1 (centres undefined) | 13.2% (active) |
| O=C(O)c1cccc(Cn2c(Cl)c(/C=N/NC(=O)c3ccccc3)sc2=O)c1 | 1.79% |
| N/C(=N\S(=O)(=O)c1cc(C(F)(F)F)cc(C(F)(F)F)c1)c1ccccc1 | 4.74% |
| COc1cc(/C=C2/SC(=Nc3ccc(O)cc3)NC2=O)ccc1O | 35.3% |
| Oc1cccc(C(=S)N2CCCCC2)c1 | -2.56% |
| O=C(NCCO)Nc1ccc2nc(-c3ccco3)c(-c3ccco3)nc2c1 | 19.4% (active) |
